Experimental data: PubChem BioAssay (NCI)
The panel holds about 83,000 compounds, 20% with a hit somewhere; the sample as a whole holds those more often.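 Values shown are percent growth following 48 h exposure of cells in 96-well plates to a single concentration of compound; below 10 was considered active.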 Values without a mark were called inactive. Calls of active or inactive are those of the source.

Legend:
Test in all cases: NCI-60 one-dose screen, 48 h (100 = growth as untreated, 0 = no growth, -100 = all killed)
Conditions in all cases: 10 µM unless noted
SK-MEL-2 melanoma = tested on: SK-MEL-2 melanoma
EKVX NSCLC = tested on: EKVX NSCLC
SN12C renal = tested on: SN12C renal
UO-31 renal = tested on: UO-31 renal
TK-10 renal = tested on: TK-10 renal
ACHN renal = tested on: ACHN renal
CAKI-1 renal = tested on: CAKI-1 renal
A498 renal = tested on: A498 renal
CCRF-CEM leukemia = tested on: CCRF-CEM leukemia
MOLT-4 leukemia = tested on: MOLT-4 leukemia

| SMILES | growth (SK-MEL-2 melanoma) | growth (EKVX NSCLC) | growth (SN12C renal) | growth (UO-31 renal) | growth (TK-10 renal) | growth (ACHN renal) | growth (CAKI-1 renal) | growth (A498 renal) | growth (CCRF-CEM leukemia) | growth (MOLT-4 leukemia) |
| --- | --- | --- | --- | --- | --- | --- | --- | --- | --- | --- |
| Fc1ccccc1C1c2ccccc2-c2nccn21 (stereo unspecified) | 99.5% | 96.1% | 97.1% | 93.7% | 97.4% | 112% | 66.5% | 90.9% | 96.9% | 87.4% |
| O=c1oc2c(cc1-c1ccc([N+](=O)[O-])cc1)C(O)Oc1ccccc1-2 (stereo unspecified) | 71.6% | 80.7% | 98.4% | 74.5% | 95.8% | 103% | 78.2% | 84.8% | 62.5% | 63.6% |
| CC(=O)Nc1cc2c3c(cccc3c1)-c1ccccc1-2 | 83.5% | 55.1% | 31.6% | 19.2% | 96.3% | 91.5% | 33.5% | 58.7% | 21.4% | 45.8% |
| CC1=C([Se]CC(OC(=O)[C@@H](CSSC(C)(C)C)NC(=O)C(C)(C)C)C(=O)NCCCCCC(=O)OCc2ccccc2)C(=O)c2ccccc2C1=O (stereo partly specified) | -24.2% (active) | -24.2% (active) | 2.42% (active) | -78.5% (active) | -29.3% (active) | -10.9% (active) | -19.3% (active) | -5.18% (active) | 3% (active) | 5.23% (active) |
| O=C1OC(Oc2ccccc2)(c2ccccc2)c2ccccc21 (stereo unspecified) | 104% | 133% | 110% | 102% | 109% | 102% | 87.4% | 79.9% | 103% | 76% |
| O=c1[nH]cc(Nc2cc(Cl)c3nonc3c2[N+](=O)[O-])c(=O)[nH]1 | 20% | 34% | 107% | 89.3% | 125% | 92.9% | 27% | 93.8% | 106% | 91.1% |
| CCOC(=O)N1CCC(N=C2CSc3nnc(-c4cc(C(F)(F)F)cc(C(F)(F)F)c4)n3N2)CC1 | -22.5% (active) | 31.2% | 28.5% | 34.2% | 14.9% | 30.5% | 55.2% | 22.4% | 6.9% (active) | -2.78% (active) |
| COc1ccc(/C=C2/SC(=Nc3c(C)nn(-c4ccccc4)c3N)NC2=O)cc1 | 39.1% | 69.3% | 67.9% | 32.8% | 71.6% | 46.8% | 23% | -54.5% (active) | 33.2% | 51.6% |
| O=C1NC(=S)S/C1=C\c1cc(Br)ccc1O | 100% | 107% | 102% | 67.6% | 107% | 93.5% | 99.5% | 76% | 79.2% | 107% |
| Nc1ccc(N=Nc2ccccc2)cc1[N+](=O)[O-] | 87.2% | 75.2% | 84.6% | 45.9% | 82.8% | 89.9% | 66% | 109% | 97.7% | 74.1% |
| CC(=O)Nc1cc(C(c2ccccc2)c2ccccc2)cc(C(c2ccccc2)c2ccccc2)c1C | 27% | 61.4% | 69.7% | 49.3% | 84.3% | 51.1% | 49.2% | – | 34.1% | 8.92% (active) |
| c1ccc(Nc2ccc(Nc3nc(-c4ccccc4)nc4ccccc34)cc2)cc1 | 83.1% | 87.1% | 87.9% | 63.7% | 98.5% | 81.3% | 71.2% | – | 52.7% | 53% |
| N#Cc1ccc(-c2csc(Nc3ccc4nc5n(c(=O)c4c3)CCC5)n2)cc1 | 95.4% | 99% | 104% | 100% | 110% | 108% | 102% | – | 51.8% | 92.8% |
| N#Cc1c(-c2ccccc2)cc(-c2ccccc2)n(CCC(=O)O)c1=O | 9.85% (active) | 76.8% | 69.1% | 63.1% | 75.6% | 67.1% | 46.4% | – | 54.9% | 49.4% |
| COc1ccc(C2=NN(C(N)=S)C(c3ccc4c(c3)OCO4)C2)cc1 (stereo unspecified) | 47% | 29.1% | 31% | -7.08% (active) | 50.2% | 22% | 6.32% (active) | – | 5.49% (active) | 13.8% |
| COc1ccc2[nH]c(=O)c(CNc3ccc(Nc4nccc(-c5ccc(Cl)cc5)n4)cc3)cc2c1 | 87% | 94% | 87.1% | 64% | 102% | 90.1% | 97.6% | – | 75.7% | 48.4% |
| Nc1nc(Nc2ccccc2SSc2ccccc2Nc2nc(N)nc(C(Cl)(Cl)Cl)n2)nc(C(Cl)(Cl)Cl)n1 | 72.3% | 67.5% | 19.3% | -38.5% (active) | 116% | -25.3% (active) | 52.2% | – | 45.5% | 46.7% |
| O=C(O)CNC(=O)C1(N2C(=O)c3ccccc3C2=O)CCCC1 | 101% | 104% | 99% | 94.1% | 99.6% | 108% | 98.5% | – | 88.8% | 101% |
| Nc1nc(Nc2ccccc2SSc2ccccc2Nc2nc(N)nc(-c3cccc(Cl)c3)n2)nc(-c2cccc(Cl)c2)n1 | 105% | 90.5% | 62.1% | 83.9% | 154% | 88.8% | 75.5% | – | 68.1% | – |
| COc1ccc2c(c1)c(CC(=O)[Se]C)c(C)n2C(=O)c1ccc(Cl)cc1 | 12.4% | -26.7% (active) | -4.23% (active) | 14.7% | -58.4% (active) | 10.4% | -35.1% (active) | – | 13% | 6.33% (active) |
| c1ccc2nc(N/N=C3\CCCCC3C3CCCCC3)ccc2c1 (stereo unspecified) | 34.6% | 33.5% | 59.4% | 60.9% | 72.8% | 44.5% | 43.4% | – | 7.99% (active) | 6.97% (active) |
| CC1CN(CC(O)c2ccc(Br)cc2)CCO1 (stereo unspecified) | 103% | 120% | 110% | 85.4% | 110% | 106% | 103% | – | 102% | 97% |
| C(=C1c2ccccc2-c2ccccc21)c1ccccn1 | 54.2% | 70.6% | 80.3% | 79.6% | 91.7% | 96.5% | 52% | 97.8% | 85.5% | 67.3% |
| COc1ccc(-c2ccc(O)c(C(=O)/C=C/c3cc(OC)c(OC)c(OC)c3)c2)cc1 | 84.4% | 79.8% | 94.6% | 59.7% | 103% | 85.7% | 86.5% | 124% | 24.2% | 34.3% |
| N#Cc1c(-c2ccccc2)cc(-c2ccccc2)n(CC(=O)O)c1=O | 28% | 81.4% | 70% | 68.9% | 84.2% | 76.1% | 47.3% | – | 56.3% | – |
| Nc1ccc2c(c1)Cc1cc(Cl)c(Cl)cc1-2 | 47.5% | 48% | 57.2% | 63.6% | 101% | 66.8% | 65.4% | – | 32.2% | 70.2% |
| N#CC1c2ccccc2C=CN1C(=O)N(c1ccccc1)c1ccccc1 (stereo unspecified) | 88.2% | 102% | 76.1% | 36.5% | 32.1% | 12.3% | 2.37% (active) | – | 3.82% (active) | 3.19% (active) |
| Cc1ccccc1NC(=O)N/C(N)=N/c1nc2ccccc2s1 | 37.6% | 39.6% | 40% | 54.6% | 67% | 39.2% | 38.8% | – | 14.2% | 14.9% |
| N#Cc1c(-c2ccccc2)cc(-c2ccccc2)n(CCCCCCC(=O)O)c1=O | 88.8% | 92.5% | 99.2% | 82.7% | 105% | 98.8% | 97.7% | – | 106% | 98.4% |
